A number with no mark means an inactive call. Calls of active or inactive are those of the source. Rule as the data show it: active = inhibition score above about 11; inactive = the rest.

This assay can be described thus: S. cerevisiae short- and long-term growth effects – BY4741, OD595, 24 h, dose response (AID 489042). To be noted: flow cytometer event count, 7 d (AID 449753), active compounds read high. In general terms: Flow cytometry measures light scatter and fluorescence of single cells or particles in a stream.
As for `CC(=O)O[C@H]1CCC2C3CC[C@H]4[C@@H](O)[C@H](O)CC[C@]4(C)C3CC[C@@]21C` (stereo not given in full), the inhibition score is 0.
Consider `O=c1[nH]c(O)c(C=Nc2ccc(F)c(Cl)c2)c(=O)[nH]1`, for which the inhibition score was 0.
To `C=C1C(O)[C@@H]2O[C@]3(CC[C@H](/C=C/C(C)[C@@H]4CC(C)=CC5(O[C@H](C[C@@](C)(O)C(=O)O)CCC5O)O4)O3)CC[C@H]2O[C@@H]1C(O)CC(C)[C@H]1OC2(CCCCO2)CCC1C` (stereo not given in full) belongs 11 (active); to `Cn1c(O)c(C(=Nc2ccc(F)cc2)c2ccccc2Cl)c(=O)n(C)c1=O`, 0; to `OCC[n+]1c2ccccc2nc2ccc(N3CCOCC3)cc21`, 0.
Regarding `Oc1cccc2nc3ccccc3nc12`, the inhibition score is 0.
To `C#C[C@]1(O)[C@H](O)CC2C3CC[C@H]4C[C@@H](O)CC[C@]4(C)C3CC[C@@]21C` (stereo not given in full) belongs 0; to `CNc1ccc2nc3ccccc3[n+](C)c2c1`, 0.
To `C[C@]12CCC3C(CC[C@H]4C[C@H](O)CC[C@]34C)C1C[C@@H](CCCCl)[C@@H]2O` (stereo not given in full) belongs 0; to `C[n+]1c2ccccc2nc2ccc(NCCO)cc21`, 0.
With `Nc1cc2nc3ccccc3nc2cc1N`, the inhibition score was 0.
Next, `Cn1c(=O)[nH]c2nncnc2c1=O`: 0; `C[C@]12CCC3C(CC[C@H]4C[C@@H](O)CC[C@]34C)C1CC[C@@H]2OC(=O)[C@H](N)CCCCN` (stereo not given in full): 0; `C[C@]12CCC3C(CC[C@H]4C[C@H](O)CC[C@]34C)C1CCC2=O` (stereo not given in full): 0.
As for `C[C@]12CCC3C(CC[C@H]4C[C@@H](O)CC[C@]34C)[C@H]1CC[C@H]2O` (stereo not given in full), the inhibition score is 0.

Source of the values: PubChem BioAssay AID489042 (NMMLSC, 2010).
